Reference: PubChem BioAssay (NCATS)
Unmarked numbers belong to inactive results. Inconclusive results are not listed. Active and inactive are the calls of the source. Unless noted, calls come from the whole dose curve; as a rule, active = well fitted curve in either direction with a large enough effect (not every such curve was filed as active); inconclusive = small, poorly fitted or top-dose-only effect, or another doubt; inactive = flat fitted curve, though single readings scatter.

Experiments:
[1] = AP1 Signaling Pathway (AID 357); conditions: ME-180 AP-1-bla reporter, EGF-induced, beta-lactamase ratio, 5 h; at 17.2 µM (top of the series) unless noted;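 note: ME-180 reporter cells stimulated with EGF at its EC50 level; % is set by controls: 0 for no effect and ±100 for the full control effect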
In short: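 A ratiometric CCF4 readout (405 nm excitation; 460 and 530 nm emission) quantified AP-1-driven beta-lactamase in ME-180 cells after 5 h with compound and EC50 EGF; AC50 values were derived for activators and inhibitors.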

[2] = NFAT Signaling Pathway (AID 444); conditions: Jurkat NFAT-bla M1, carbachol, beta-lactamase ratio, 5 h; at 17.2 µM (top of the series) unless noted;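 note: carbachol stimulus at about its EC50 of 1 µM final; % is set by controls: 0 for no effect and ±100 for the full control effect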
In short: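 Read-out: CCF4 FRET ratio (460 nm/530 nm) after 1 h RT dye loading, used for %activity and AC50 from titration series. Cells: Jurkat NFAT-β-lactamase/M1 line, treated with compound plus 1 uM carbachol for 5 h, 37 °C.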

[3] = Stat Signaling Pathway (AID 446); conditions: ME-180 SIE beta-lactamase reporter, IL-6 stimulated, 5 h; at 17.2 µM (top of the series) unless noted;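 note: ME-180 cervical cancer cells given 40 pM IL-6 alongside compound; SIE-controlled beta-lactamase reporter measured as 460/530 nm FRET emission ratio; % is set by controls: 0 for no effect and ±100 for the full control effect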
In short: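 Emission at 460 and 530 nm (excitation 405 nm) reports SIE-controlled beta-lactamase in ME-180 cells. Cells received compound with 40 pM IL-6 for 5 hrs at 37 C; data scaled between 300 pM IL-6 and 125 nM JAK-inhibitor controls.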

[4] = biological target: Glucocorticoid receptor (Homo sapiens) (UniProt P04150); experiment: GR-GFP Redistribution (AID 450;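 active = compounds whose dose series gives a full or clear partial fitted curve of increased nuclear translocation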; note: potency is the fitted concentration of half-maximal effect)
[5] = qHTS Assay for Identification of Small Molecule Agonists for Hypoxia Response Element Signaling Pathway (AID 914; active = well fitted activation curve with a large enough effect in the signal ratio, with a control signal flat, not every such curve was filed as active; the % refers to the signal ratio; note: potency is the fitted concentration of half-maximal effect; for activation: % of control where 0% means no effect); conditions: ME-180 (cervical carcinoma) HRE-bla reporter, beta-lactamase ratio, CoCl2, 17 h; activation: hits give high values
In short: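 Compounds in a titration series were added to ME-180 reporter cells alongside an EC50 level of CoCl2. After 17 hours, beta-lactamase activity was read as the 460nm/530nm emission ratio of CCF4, giving AC50 values.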

[6] = biological target: 3',5'-cyclic-AMP phosphodiesterase 4B (Homo sapiens) (UniProt Q07343); experiment: qHTS Assay for Inhibitors of PDE-IV (AID 607; active = well fitted activation curve with a large enough effect in the main read-out, with a control signal flat, not every such curve was filed as active; note: % of control where 0% means no effect)
In short: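 The readout is membrane depolarisation from a cAMP-sensing CNG channel, detected with a potential dye at ex 535/em 590. Cells were HEK293-derived (endogenous PDE-IV) at 1000 cells/well, titrated up to 22.9 uM final.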

[7] = biological target: Guanine nucleotide-binding protein G(i) subunit alpha-1 (Homo sapiens) (UniProt P63096); experiment: qHTS Assay for Inhibitors of RGS12 GoLoco Motif Activity (Green Fluorophore) (AID 879; active = well fitted curve in the direction sought with a large enough effect; an effect the other way counts as inactive or inconclusive;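 note: 0% = labeled peptide with Gαi1 and full inhibition = labeled peptide alone without protein; negative values mean loss of peptide binding seen as reduced polarization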)
In short: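 A drop in FITC polarization marked displacement of the FITC-tagged RGS12 GoLoco peptide (10 nM) from Gαi1 (50 nM). Compounds were incubated 10 min at room temperature in Tris pH 7.5 buffer containing 150 mM NaCl, 0.1 mM GDP and 0.05% NP40; unlabeled peptide titration served as control.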

[8] = qHTS Assay for Identification of Small Molecule Agonists for Thrombopoietin (TPO) Signaling Pathway (AID 917; active = well fitted curve in the direction sought with a large enough effect; an effect the other way counts as inactive or inconclusive; note: % is set by controls: 0 for no effect and ±100 for the full control effect)
In short: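 Ba/F3 (mouse) + hTPO receptor + GpIIb-promoter luciferase; IL-3 withdrawn overnight; compound + 26 pM TPO (EC50), 24 hrs, 37 C, 5% CO2; Steadylite luminescence, 10 min RT.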

[9] = biological target: Pyruvate kinase (Leishmania mexicana) (UniProt Q27686); experiment: qHTS Validation Assay for Inhibitors of Leishmania Mexicana Pyruvate Kinase (AID 945; active = well fitted curve in the direction sought with a large enough effect; an effect the other way counts as inactive or inconclusive;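 note: 0% = DMSO only neutral control wells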)
In short: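 Pyruvate kinase activity of E451W LmPYK (0.2 nM) was followed as ATP output after 1 h at room temperature with 0.5 mM PEP and 0.1 mM ADP, detected by PKLight luminescence.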

[10] = biological target: Pyruvate kinase PKM (Homo sapiens) (UniProt P14618); experiment: qHTS Assay for Activators of Human Muscle Pyruvate Kinase (AID 954; active = well fitted curve in the direction sought with a large enough effect, not every such curve was filed as active;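 note: 0% = uninhibited enzyme and -100% = no enzyme or full thiadiazolimine inhibition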)
In short: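 PKM2, human, >95% pure, 0.1 nM; PEP 0.5 mM (Km), ADP 0.1 mM; 50 mM imidazole pH 7.2, 50 mM KCl, 0.01% Tween 20, 0.05% BSA; 1 h RT; luciferase luminescence readout.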

[11] = biological target: Alpha-galactosidase A (Homo sapiens) (UniProt P06280); experiment: Counterscreen for Glucocerebrosidase Inhibitors: qHTS Assay for Human alpha-Galactosidase at pH 4.5 (AID 992; active = well fitted curve in the direction sought with a large enough effect; an effect the other way counts as inactive or inconclusive; note: 0% is about no effect)
In short: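 Fluorogenic 4-MU alpha-D-galactoside (80 uM) hydrolysis, 2 nM enzyme, pH 4.5 citrate buffer + 0.005% Tween-20; 20 min RT; NaOH/glycine pH 10 stop; Ex365/Em440. Compounds titrated 0.7 nM–77 uM; Hill-equation AC50.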

[12] = biological target: Mitogen-activated protein kinase 10 (Mus musculus) (UniProt Q61831); experiment: JNK3 AlphaScreen Assay (AID 530)
In short: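 qHTS titrations with 15 min compound pre-incubation before adding ATP (10 uM final). Read-out: AlphaScreen of Ser73-phosphorylated biotin-GST-cJun using HepG2 lysate JNK3 activated by IL-1β and TNFα.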

[13] = biological target: ATP-dependent 6-phosphofructokinase (Trypanosoma brucei brucei) (UniProt O15648); experiment: qHTS Assay to Find Inhibitors of T. brucei phosphofructokinase: hit validation (AID 492961; active = well fitted curve in the direction sought with a large enough effect; an effect the other way counts as inactive or inconclusive)
In short: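 ADP-Glo luminescence read-out of ADP formed by 1.25 nM PFK from 0.1 mM ATP and 0.5 mM F6P (TEA pH 8.0, 45 min, RT). Compounds titrated; activity normalized to no-enzyme and full-enzyme controls.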

[14] = biological target: Ubiquitin carboxyl-terminal hydrolase 1 (Homo sapiens) (UniProt O94782); experiment: Inhibitors of USP1/UAF1: Pilot qHTS (AID 504865; active = well fitted curve in the direction sought with a large enough effect; an effect the other way counts as inactive or inconclusive;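 note: rhodamine fluorescence freed from ubiquitin-rhodamine substrate followed over time; top concentration of the series differs between compounds; % is set by controls: 0 for no effect and ±100 for the full control effect; nearly all actives have a fitted effect of over 35% in size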)
In short: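 1nM USP1/UAF1 + cpd, 15 min RT; start w/ Ub-Rho 150nM final; kinetic FL 480/540 nm, 6 reads q60 s. Buffer 50mM HEPES pH 7.8, 0.5mM EDTA, 1mM TCEP, 0.01% Tween-20, 0.1 mg/ml BSA.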

[15] = biological target: Luciferin 4-monooxygenase (Photinus pyralis) (UniProt P08659); experiment: Biochemical firefly luciferase enzyme assay for NPC (AID 624030; active = well fitted curve in the direction sought with a large enough effect; an effect the other way counts as inactive or inconclusive;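 note: purified P. pyralis luciferase at 10 nM with luciferin and ATP substrate; 0% = DMSO and -100% = full luciferase inhibition by PTC124 control; nearly all actives have a fitted effect of over 70% in size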)
In short: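 Direct inhibition of firefly luciferase enzyme (10 nM final, 50 mM Tris Acetate) assessed by luminescence within 5 minutes. Percent activity scaled between DMSO and PTC124 positive control, with concentration-effect curves classified by fit quality and response.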

[16] = S16 Schwann cell viability assay (CellTiter-Glo assay) (AID 624031; active = well fitted curve in the direction sought with a large enough effect; an effect the other way counts as inactive or inconclusive;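 note: native untransfected S16 rat Schwann cells; cellular ATP luminescence as a viability measure; plate controls were DMSO-treated cells for no effect and cell-free wells for full effect; nearly all actives have a fitted effect of over 70% in size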)
In short: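 Concentration-effect curves come from CellTiter-Glo luminescence of S16 rat Schwann cells after 24 h compound exposure. Each reading was normalized to DMSO wells (0%) and wells without cells, and curves were ranked by r2 and response magnitude.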

[17] = S16 Schwann cell PMP22 intronic element firefly luciferase assay (AID 624032; active = well fitted curve in the direction sought with a large enough effect; an effect the other way counts as inactive or inconclusive;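 note: plate controls were DMSO for no effect and PTC124 positive control mean for full effect; nearly all actives have a fitted effect of over 30% in size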)
In short: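 Luciferase reporter of PMP22 intronic-element expression in stably transfected S16 rat Schwann cells, read by ONE-Glo luminescence after 24 h compound exposure at 37 C. Activity scaled between DMSO (0%) and positive-control PTC124; concentration-effect curves quality-classified.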

[18] = S16 Schwann cell PMP22 intronic element beta-lactamase assay (AID 624044; calls by dose curve;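 note: 0% = DMSO and -100% = potassium clavulanate positive control; nearly all actives have a fitted effect of over 15% in size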); conditions: S16 rat Schwann cells, PMP22 element beta-lactamase FRET, 24 h; ratio activity, negative = inhibition: at 38.3 µM (top of the series)
In short: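 Beta-lactamase reporter under a PMP22 intronic regulatory element in stable S16 rat Schwann cells; 24 h compound exposure. 460 nm blue signal normalized between DMSO (0%) and potassium clavulanate, with 535 nm FRET tracking viability; curves classed by r2 and response.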

ATS189 = experiment: qHTS profiling for inhibitors of Plasmodium falciparum proliferation (AID 504749; active = well fitted curve in the direction sought with a large enough effect; an effect the other way counts as inactive or inconclusive; note: nearly all actives have a fitted effect of over 60% in size; note: potency is the fitted concentration of half-maximal effect;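 for activity, negative = inhibition: 0% = DMSO vehicle and full inhibition = artemisinin control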); conditions: P. falciparum in erythrocytes, SYBR Green DNA, 72 h; series mostly up to 28.7 µM
In short: (§1)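 SYBR Green fluorescence of parasite DNA, read after lysis and overnight dark incubation, measured growth over 72 h in erythrocyte culture at 0.3% parasitemia and 2.5% hematocrit. Data normalised to DMSO and 0.29 uM artemisinin, with plate-drift correction.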

CP262 = experiment: as above; conditions: P. falciparum in erythrocytes, SYBR Green DNA, 72 h; series mostly up to 28.7 µM
In short: as §1

CP297 = experiment: as above; conditions: P. falciparum in erythrocytes, SYBR Green DNA, 72 h; series mostly up to 28.7 µM
In short: as §1

CP335 = experiment: as above; conditions: P. falciparum in erythrocytes, SYBR Green DNA, 72 h; series mostly up to 28.7 µM
In short: as §1

Dd2 = experiment: as above; conditions: P. falciparum in erythrocytes, SYBR Green DNA, 72 h; series mostly up to 28.7 µM
In short: as §1

TAB109 = experiment: as above; conditions: P. falciparum in erythrocytes, SYBR Green DNA, 72 h; series mostly up to 28.7 µM
In short: as §1

W2 = experiment: as above; conditions: P. falciparum in erythrocytes, SYBR Green DNA, 72 h; series mostly up to 28.7 µM
In short: as §1

Chain of Glucocorticoid receptor (Homo sapiens) (P04150 whole entry, looked up): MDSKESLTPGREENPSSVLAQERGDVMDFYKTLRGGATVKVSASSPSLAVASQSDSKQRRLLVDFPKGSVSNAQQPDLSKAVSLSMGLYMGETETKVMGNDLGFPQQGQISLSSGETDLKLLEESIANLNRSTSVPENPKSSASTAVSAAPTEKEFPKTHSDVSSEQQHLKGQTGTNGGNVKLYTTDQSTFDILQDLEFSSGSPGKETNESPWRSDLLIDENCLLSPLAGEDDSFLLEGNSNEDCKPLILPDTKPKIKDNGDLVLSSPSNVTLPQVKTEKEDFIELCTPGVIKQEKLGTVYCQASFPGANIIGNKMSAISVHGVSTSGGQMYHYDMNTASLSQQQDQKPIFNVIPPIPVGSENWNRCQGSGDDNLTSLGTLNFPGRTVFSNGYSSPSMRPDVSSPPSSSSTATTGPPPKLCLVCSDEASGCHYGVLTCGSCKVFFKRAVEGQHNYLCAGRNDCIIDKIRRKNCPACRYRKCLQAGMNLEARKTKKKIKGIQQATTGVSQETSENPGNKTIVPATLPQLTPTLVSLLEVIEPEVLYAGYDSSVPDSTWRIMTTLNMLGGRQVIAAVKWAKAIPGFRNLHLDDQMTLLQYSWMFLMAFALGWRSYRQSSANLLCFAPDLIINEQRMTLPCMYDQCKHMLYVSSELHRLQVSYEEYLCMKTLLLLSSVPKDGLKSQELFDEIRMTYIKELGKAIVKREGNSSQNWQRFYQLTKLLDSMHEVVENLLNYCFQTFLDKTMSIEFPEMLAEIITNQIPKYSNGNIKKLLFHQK
Chain of 3',5'-cyclic-AMP phosphodiesterase 4B (Homo sapiens) (Q07343 whole entry, looked up): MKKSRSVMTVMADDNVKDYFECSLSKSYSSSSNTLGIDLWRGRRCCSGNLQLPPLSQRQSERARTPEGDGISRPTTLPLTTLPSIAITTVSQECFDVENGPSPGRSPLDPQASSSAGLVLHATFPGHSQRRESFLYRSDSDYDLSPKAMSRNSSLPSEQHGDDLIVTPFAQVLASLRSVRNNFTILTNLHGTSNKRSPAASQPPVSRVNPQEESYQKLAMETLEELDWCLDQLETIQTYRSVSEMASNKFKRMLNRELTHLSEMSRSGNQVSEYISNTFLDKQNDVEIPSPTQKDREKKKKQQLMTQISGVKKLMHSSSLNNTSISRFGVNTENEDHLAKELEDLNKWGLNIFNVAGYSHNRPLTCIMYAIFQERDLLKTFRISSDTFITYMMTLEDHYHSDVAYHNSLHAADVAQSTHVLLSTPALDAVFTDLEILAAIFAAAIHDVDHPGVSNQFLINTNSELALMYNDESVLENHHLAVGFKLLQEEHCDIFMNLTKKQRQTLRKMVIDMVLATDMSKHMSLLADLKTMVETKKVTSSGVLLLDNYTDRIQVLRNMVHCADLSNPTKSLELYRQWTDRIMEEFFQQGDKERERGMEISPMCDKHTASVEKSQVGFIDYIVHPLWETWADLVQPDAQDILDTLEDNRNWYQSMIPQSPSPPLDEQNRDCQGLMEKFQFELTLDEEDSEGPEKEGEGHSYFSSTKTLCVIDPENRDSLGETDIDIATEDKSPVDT
Chain of Pyruvate kinase PKM (Homo sapiens) (P14618 whole entry, looked up): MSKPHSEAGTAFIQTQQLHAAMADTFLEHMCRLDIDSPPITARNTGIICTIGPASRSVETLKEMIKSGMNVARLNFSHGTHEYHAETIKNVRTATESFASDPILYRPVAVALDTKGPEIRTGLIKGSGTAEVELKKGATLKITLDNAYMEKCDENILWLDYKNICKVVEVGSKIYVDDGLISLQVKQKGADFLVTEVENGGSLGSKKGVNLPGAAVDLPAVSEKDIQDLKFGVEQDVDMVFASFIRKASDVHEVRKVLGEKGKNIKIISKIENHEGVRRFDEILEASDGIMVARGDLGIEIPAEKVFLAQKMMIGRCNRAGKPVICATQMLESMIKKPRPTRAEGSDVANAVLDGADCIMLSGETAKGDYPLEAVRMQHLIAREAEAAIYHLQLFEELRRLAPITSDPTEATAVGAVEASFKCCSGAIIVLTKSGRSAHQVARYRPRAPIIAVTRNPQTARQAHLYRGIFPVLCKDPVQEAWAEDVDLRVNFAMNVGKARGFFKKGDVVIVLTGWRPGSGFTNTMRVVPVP
Chain of ATP-dependent 6-phosphofructokinase (Trypanosoma brucei brucei) (O15648 whole entry, looked up): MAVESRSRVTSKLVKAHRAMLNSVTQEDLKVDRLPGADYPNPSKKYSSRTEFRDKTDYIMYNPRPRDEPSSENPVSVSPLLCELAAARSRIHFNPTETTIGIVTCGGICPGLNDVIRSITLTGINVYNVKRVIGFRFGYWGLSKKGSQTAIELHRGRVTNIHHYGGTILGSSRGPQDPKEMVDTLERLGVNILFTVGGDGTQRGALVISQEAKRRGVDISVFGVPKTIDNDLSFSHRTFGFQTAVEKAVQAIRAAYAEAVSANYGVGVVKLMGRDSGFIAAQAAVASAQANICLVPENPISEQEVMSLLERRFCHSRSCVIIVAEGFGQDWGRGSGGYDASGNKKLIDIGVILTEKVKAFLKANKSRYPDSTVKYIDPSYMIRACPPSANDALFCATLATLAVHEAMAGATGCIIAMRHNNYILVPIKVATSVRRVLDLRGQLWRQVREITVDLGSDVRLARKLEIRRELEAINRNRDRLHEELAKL
Chain of Guanine nucleotide-binding protein G(i) subunit alpha-1 (Homo sapiens) (P63096 whole entry, looked up): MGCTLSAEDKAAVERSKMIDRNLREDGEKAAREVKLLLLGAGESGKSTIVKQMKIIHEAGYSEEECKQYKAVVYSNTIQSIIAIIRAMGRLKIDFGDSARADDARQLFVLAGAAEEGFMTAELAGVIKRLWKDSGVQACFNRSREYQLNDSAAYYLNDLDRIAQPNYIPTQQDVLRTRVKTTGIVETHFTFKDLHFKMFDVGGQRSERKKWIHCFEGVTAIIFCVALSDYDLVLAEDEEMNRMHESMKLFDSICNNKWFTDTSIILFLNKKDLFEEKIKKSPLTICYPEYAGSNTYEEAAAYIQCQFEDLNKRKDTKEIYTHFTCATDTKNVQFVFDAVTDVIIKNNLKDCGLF
Chain of Pyruvate kinase (Leishmania mexicana) (Q27686 2-499 E452W): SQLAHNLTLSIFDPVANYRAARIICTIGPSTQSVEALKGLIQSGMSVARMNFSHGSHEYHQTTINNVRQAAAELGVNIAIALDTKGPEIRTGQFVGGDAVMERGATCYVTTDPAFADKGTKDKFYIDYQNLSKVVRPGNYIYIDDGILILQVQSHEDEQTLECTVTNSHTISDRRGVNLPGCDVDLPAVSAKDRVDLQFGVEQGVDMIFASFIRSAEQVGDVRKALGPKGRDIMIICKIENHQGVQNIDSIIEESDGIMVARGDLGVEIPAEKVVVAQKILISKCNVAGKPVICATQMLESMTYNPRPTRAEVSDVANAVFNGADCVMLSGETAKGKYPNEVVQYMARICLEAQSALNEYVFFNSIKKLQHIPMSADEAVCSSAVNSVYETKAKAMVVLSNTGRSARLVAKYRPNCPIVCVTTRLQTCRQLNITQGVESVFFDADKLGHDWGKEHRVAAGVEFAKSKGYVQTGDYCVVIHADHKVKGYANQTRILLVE
Chain of Alpha-galactosidase A (Homo sapiens) (P06280 whole entry, looked up): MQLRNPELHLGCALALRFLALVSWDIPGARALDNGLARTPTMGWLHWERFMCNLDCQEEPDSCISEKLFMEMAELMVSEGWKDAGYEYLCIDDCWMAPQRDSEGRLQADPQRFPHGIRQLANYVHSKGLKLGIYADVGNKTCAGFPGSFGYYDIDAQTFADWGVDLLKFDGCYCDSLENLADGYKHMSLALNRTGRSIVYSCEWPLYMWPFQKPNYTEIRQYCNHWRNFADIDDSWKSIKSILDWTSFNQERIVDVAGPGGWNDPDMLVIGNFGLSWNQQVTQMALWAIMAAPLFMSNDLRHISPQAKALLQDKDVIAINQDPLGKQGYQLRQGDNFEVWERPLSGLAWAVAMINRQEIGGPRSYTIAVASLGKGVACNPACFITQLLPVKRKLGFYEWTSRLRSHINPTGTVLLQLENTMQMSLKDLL
Chain of Luciferin 4-monooxygenase (Photinus pyralis) (P08659 whole entry, looked up): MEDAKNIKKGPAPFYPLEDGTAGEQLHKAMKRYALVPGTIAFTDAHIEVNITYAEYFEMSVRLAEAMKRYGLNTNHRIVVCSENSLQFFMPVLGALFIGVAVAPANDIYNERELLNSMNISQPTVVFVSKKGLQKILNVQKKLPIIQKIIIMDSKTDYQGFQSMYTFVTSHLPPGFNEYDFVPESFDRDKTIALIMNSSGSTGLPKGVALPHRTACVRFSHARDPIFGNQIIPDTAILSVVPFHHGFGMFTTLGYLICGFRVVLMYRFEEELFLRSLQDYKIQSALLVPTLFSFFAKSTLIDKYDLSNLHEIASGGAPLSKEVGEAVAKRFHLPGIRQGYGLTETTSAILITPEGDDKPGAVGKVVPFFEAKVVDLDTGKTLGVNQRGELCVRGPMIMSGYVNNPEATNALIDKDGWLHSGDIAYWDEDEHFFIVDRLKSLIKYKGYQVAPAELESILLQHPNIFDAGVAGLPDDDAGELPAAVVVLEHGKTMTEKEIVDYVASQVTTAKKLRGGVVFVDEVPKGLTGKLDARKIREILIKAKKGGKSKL

SMILES: Cc1cc(C(F)(F)F)c(C#N)c(SCC(=O)NC2CC2)n1
- activity change, negative = inhibition [1]: 19.7%
- activity change, negative = inhibition [2]: -9.19%
- activity, negative = inhibition [3]: 1.05%
- Potency [4]: > 20.6 µM
- activation [5]: 16.3%

SMILES: CCN1CCC[C@@H]1CNC(=O)c1c(O)c(Cl)cc(Cl)c1OC
- activity change, negative = inhibition [1]: 10.6% [at 38 µM]
- activity change, negative = inhibition [2]: 2.12% [at 38 µM]
- activity, negative = inhibition [3]: -20.4% [at 38 µM]
- Potency [6]: inactive
- outcome [7]: inactive
- Potency [8]: inactive
- Potency [9]: inactive
- outcome [10]: inactive
- outcome [11]: inactive

SMILES: O=C(COc1ccccc1)Nc1ccc(-c2nnc(-c3ccco3)o2)cc1
- activity change, negative = inhibition [1]: 6.06%
- activity change, negative = inhibition [2]: 7.57%
- Potency [4]: > 20.6 µM

SMILES: CCC[C@H]1C[C@H](C(=O)N[C@@H]([C@H]2O[C@@H](SC)[C@@H](O)[C@@H](O)[C@@H]2O)[C@H](C)Cl)N(C)C1
- activity change, negative = inhibition [1]: -4.04%
- activity change, negative = inhibition [2]: 0.269%
- activity, negative = inhibition [3]: 1.36%
- Potency [12]: inactive
- Potency [6]: inactive
- Potency [13]: inactive
- Potency [14]: inactive
- Potency [15]: inactive
- Potency [16]: inactive
- Potency [17]: inactive
- Potency [18]: inactive
- Potency (ATS189): inactive
- Potency (CP262): 0.0151 µM (active)
- Potency (CP297): 0.0601 µM (active)
- Potency (CP335): 0.0601 µM (active)
- Potency (Dd2): 0.0447 µM (active)
- Potency (TAB109): 0.0316 µM (active)
- Potency (W2): 0.0426 µM (active)

SMILES: ClC(Br)=C(n1cnc2ccccc21)n1cnc2ccccc21
- activity change, negative = inhibition [1]: -25.5%
- activity change, negative = inhibition [2]: -11.4%
- Potency [4]: > 20.6 µM

SMILES: Cc1ccc(C(=O)/C=C/Nc2cccc(O)c2)cc1
- activity change, negative = inhibition [1]: 10.4%
- activity change, negative = inhibition [2]: 1.57%
- activity, negative = inhibition [3]: -17.8%
- Potency [4]: > 20.6 µM
- Potency [5]: 10 µM (active)

SMILES: CC(C)(C)OC(=O)N1CC=C2C(C#N)=C(N)C(C#N)(C#N)[C@H](c3cccnc3)[C@H]2C1
- activity change, negative = inhibition [1]: 3.85%
- activity change, negative = inhibition [2]: 4.36%
- Potency [4]: > 20.6 µM

SMILES: CC(C)(C)n1nnc(CCc2nnn(C(C)(C)C)n2)n1
- activity change, negative = inhibition [1]: 1.01%
- activity change, negative = inhibition [2]: -17.9%
- Potency [4]: > 20.6 µM
